Experimental data taken from the supplement of paper PMC8007513.
Counter-ions that a name gives are not always drawn. ± gives the standard error. Among all 1,300 compounds or so, about 130 (10%) showed an effect of 50% or more. Many of the other results were omitted from the sample, so strong results are more common in it than they were.

Test system: Trichoderma virens ATCC 9645
Assay: growth yield (OD600) with compound + IPBC relative to untreated control; higher = less growth inhibition
Conditions: compound concentration: 100 uM, IPBC concentration: 200 ng/ml
Procedure, shortened: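 A biocide at 200 ng ml^−1 was co-applied to some wells, and library compounds were present in all test wells at 100 μM final. The wells held 100 μl of Trichoderma virens ATCC 9645 spores at 15,000 spores ml^−1 in potato dextrose broth, grown at 30 °C in 96-well plates, with OD600 read at 40 h and 72 h. Results are relative growth against the control without either agent, averaged across duplicate screens.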

Compound	growth yield (40 h)	growth yield (72 h)
CC(C)(Oc1ccc(C2CC2(Cl)Cl)cc1)C(=O)O (stereo not given) [Ciprofibrate] + CCCCNC(=O)OCC#CI [3-iodo-2-propynyl butylcarbamate (IPBC)]	78.9 ± 3.6%	82.2 ± 1.7%
CC(C(=O)O)c1ccc(N2Cc3ccccc3C2=O)cc1 (stereo not given) [Indoprofen] + CCCCNC(=O)OCC#CI [3-iodo-2-propynyl butylcarbamate (IPBC)]	88.8 ± 11%	91.2 ± 7.3%
CN1CCN2c3ccccc3Cc3ccccc3C2C1 (stereo not given) [Mianserine hydrochloride] + CCCCNC(=O)OCC#CI [3-iodo-2-propynyl butylcarbamate (IPBC)]	82.6 ± 1.3%	94.1 ± 1.8%
O=c1[nH]cc(F)c(=O)[nH]1 [5-fluorouracil] + CCCCNC(=O)OCC#CI [3-iodo-2-propynyl butylcarbamate (IPBC)]	36.9%	58.1 ± 1.3%
O=c1[nH]c(=O)n([C@H]2C[C@H](O)[C@@H](CO)O2)cc1I [Idoxuridine] + CCCCNC(=O)OCC#CI [3-iodo-2-propynyl butylcarbamate (IPBC)]	87.8 ± 2.1%	89.04 ± 0.52%
CCOc1ccc2nc(S(N)(=O)=O)sc2c1 [Ethoxzolamide] + CCCCNC(=O)OCC#CI [3-iodo-2-propynyl butylcarbamate (IPBC)]	90.2%	92.2 ± 3.9%
COc1cccc2c1C(=O)c1c(O)c3c(c(O)c1C2=O)C[C@@](O)(C(=O)CO)C[C@@H]3O[C@H]1C[C@H](N)[C@H](O)[C@H](C)O1 [Doxorubicin hydrochloride] + CCCCNC(=O)OCC#CI [3-iodo-2-propynyl butylcarbamate (IPBC)]	8.1 ± 1.1%	34.8 ± 20%
Cc1ccc(C(=O)c2ccc(CC(=O)O)n2C)cc1 [Tolmetin sodium salt dihydrate] + CCCCNC(=O)OCC#CI [3-iodo-2-propynyl butylcarbamate (IPBC)]	77.8 ± 4.8%	83.9 ± 2.3%
O=C(NCCNCC(O)COc1ccc(O)cc1)N1CCOCC1 (stereo not given) [Xamoterol hemifumarate] + CCCCNC(=O)OCC#CI [3-iodo-2-propynyl butylcarbamate (IPBC)]	92.4 ± 1.6%	94.39 ± 0.63%
O=c1[nH]c(=O)n([C@H]2C[C@H](O)[C@@H](CO)O2)cc1C(F)(F)F [Trifluridine] + CCCCNC(=O)OCC#CI [3-iodo-2-propynyl butylcarbamate (IPBC)]	90.4 ± 6.2%	92.7 ± 4%
NC(=O)NC1NC(=O)NC1=O (stereo not given) [Allantoin] + CCCCNC(=O)OCC#CI [3-iodo-2-propynyl butylcarbamate (IPBC)]	83.71 ± 0.48%	89.2 ± 2.2%
CO[C@@H]1[C@@H](O[C@@H]2O[C@H](C)[C@@H](O[C@H]3C[C@@](C)(O)[C@@H](OC(=O)CC(C)C)[C@H](C)O3)[C@H](N(C)C)[C@H]2O)[C@@H](CC=O)C[C@@H](C)[C@@H](O)/C=C/C=C/C[C@@H](C)OC(=O)C[C@H]1OC(C)=O [Josamycin] + CCCCNC(=O)OCC#CI [3-iodo-2-propynyl butylcarbamate (IPBC)]	100 ± 4.5%	103 ± 3.5%
COc1cccc2c1C(=O)c1c(O)c3c(c(O)c1C2=O)C[C@@](O)(C(C)=O)C[C@@H]3O[C@H]1C[C@H](N)[C@H](O)[C@H](C)O1 [Daunorubicin hydrochloride] + CCCCNC(=O)OCC#CI [3-iodo-2-propynyl butylcarbamate (IPBC)]	9.21 ± 1.6%	44.7 ± 1.3%
CC(C)OC(=O)C(C)(C)Oc1ccc(C(=O)c2ccc(Cl)cc2)cc1 [Fenofibrate] + CCCCNC(=O)OCC#CI [3-iodo-2-propynyl butylcarbamate (IPBC)]	65.4 ± 1.3%	76.3 ± 1.9%
O=c1[nH]c(=O)n([C@H]2C[C@H](O)[C@@H](CO)O2)cc1F [Floxuridine] + CCCCNC(=O)OCC#CI [3-iodo-2-propynyl butylcarbamate (IPBC)]	4.45%	19.1 ± 2.3%
CC1(C)O[C@@H]2[C@@H](CO[C@@]3(COS(N)(=O)=O)OC(C)(C)O[C@@H]23)O1 [Topiramate] + CCCCNC(=O)OCC#CI [3-iodo-2-propynyl butylcarbamate (IPBC)]	89 ± 5.1%	93.1 ± 5.9%
CSc1ccc2c(c1)C(N1CCN(C)CC1)Cc1ccccc1S2 (stereo not given) [Methiothepin maleate] + CCCCNC(=O)OCC#CI [3-iodo-2-propynyl butylcarbamate (IPBC)]	2.06 ± 0.16%	1.78 ± 0.1%
Nc1nc(=O)[nH]cc1F [Flucytosine] + CCCCNC(=O)OCC#CI [3-iodo-2-propynyl butylcarbamate (IPBC)]	88.5 ± 2.1%	90.4 ± 0.63%
COc1cccc2c1C(=O)c1c(O)c3c(c(O)c1C2=O)C[C@@](O)(C(=O)CO)C[C@@H]3O[C@H]1C[C@H](N)[C@@H](O)[C@H](C)O1 [Epirubicin hydrochloride] + CCCCNC(=O)OCC#CI [3-iodo-2-propynyl butylcarbamate (IPBC)]	42.7 ± 0.48%	95.33 ± 0.32%
Cc1ccc(/C(=C\CN2CCCC2)c2ccccn2)cc1 [Triprolidine hydrochloride] + CCCCNC(=O)OCC#CI [3-iodo-2-propynyl butylcarbamate (IPBC)]	96.1 ± 6.5%	100 ± 1.6%
CN1CCC(=C2c3ccccc3Sc3ccccc32)CC1 [Pimethixene maleate] + CCCCNC(=O)OCC#CI [3-iodo-2-propynyl butylcarbamate (IPBC)]	56.1 ± 1.4%	88 ± 2%
Nc1nc2ccc(OC(F)(F)F)cc2s1 [Riluzole hydrochloride] + CCCCNC(=O)OCC#CI [3-iodo-2-propynyl butylcarbamate (IPBC)]	27.3 ± 2.2%	49.3 ± 1.9%
CCN(CC)C(C)C(=O)c1ccccc1 (stereo not given) [Amfepramone hydrochloride] + CCCCNC(=O)OCC#CI [3-iodo-2-propynyl butylcarbamate (IPBC)]	102 ± 15%	102 ± 9.3%
O=C1C(CC[S+]([O-])c2ccccc2)C(=O)N(c2ccccc2)N1c1ccccc1 (stereo not given) [Sulfinpyrazone] + CCCCNC(=O)OCC#CI [3-iodo-2-propynyl butylcarbamate (IPBC)]	106 ± 9.2%	105 ± 2.4%
C[C@]12CC[C@H](O)C[C@H]1CC[C@@H]1[C@@H]2CC[C@]2(C)[C@@H](C3=CC(=O)OC3)CC[C@]12O [Digitoxigenin] + CCCCNC(=O)OCC#CI [3-iodo-2-propynyl butylcarbamate (IPBC)]	79.58 ± 0.48%	87.36 ± 0.52%
